Source: PubChem BioAssay
Entries with a potency or affinity are not part of this list. Results filed as inconclusive are left out. Unmarked numbers belong to inactive results. How the calls were made is not given here.

test: non-specific cell cytotoxicity, dose response, cytotoxicity control for PAX8 inhibitor project, plate reader, dry powder samples (AID 743021); settings: cell line, non-specific cytotoxicity counter-screen; series mostly up to 35 µM; activity change, negative = cytotoxicity: at the top concentration

| Compound | activity change, negative = cytotoxicity |
| --- | --- |
| COc1ccc(F)cc1-c1cc(NC=O)c2ncc(-c3cc(OC)c(OC)c(OC)c3)n2c1 | -8.26% |
| Cc1ccc(-c2csc3ncnc(Sc4nnc(CN5CCCCCC5=O)o4)c23)cc1 | -2.75% [at 16 µM] |
| N#Cc1ccc(-c2ccc(C3[C@@H]4CN(C(=O)C5CC5)C[C@H]3N4)cc2)cc1 (some centres not stated) | -1.82% |
| CCOc1ccc(NC(=O)Nc2cc(OCC(F)(F)F)cc(OCC(F)(F)F)c2)cc1 | -6.15% |
| CCOC(=O)Nc1ccc2c(c1)N(C(=O)CCN(CC)CC)c1ccccc1S2=O (configuration not stated) | 57.4% |
| Cn1c(CCN2CCCC2)nc2cc(NS(=O)(=O)c3ccccc3)ccc21 | -9.54% |
| O=C(Nc1ccccc1)NN(C(=O)CCl)c1ccccc1 | -4.38% [at 16 µM] |
| Cc1ccc(NC(=O)CN(C)C(=O)Cn2ncc(Cl)c(Cl)c2=O)cc1 | -25.9% |
| O=C(NC12CC3CC(CC(C3)C1)C2)c1ccc([N+](=O)[O-])o1 | 10.3% |
| COc1cccc2c1C(=O)c1c(O)c3c(c(O)c1C2=O)CC(O)(C(=O)CO)CC3OC1CC(N(C)C)C(O)C(C)O1 (configuration not stated) | 33.6% |
| COC(=O)[C@]12CCCCC=C1N(Cc1ccc(Cl)cc1Cl)C(=O)[C@H](CC(=O)N1CCN(C(=O)c3ccco3)CC1)C2 | -17.3% |
| O=C(Nc1ccc(N2CCN(C(=O)c3ccccc3)CC2)cc1)c1ccc([N+](=O)[O-])o1 | 12.9% |
